Bioassay records (PubChem BioAssay)
C diff growth: blocks growth of Clostridium difficile; growth activity, negative = inhibition, % at 16 µg/mL (by protocol); Clostridium difficile clinical isolate growth, OD600, 24 h; active compounds read low; hit rate 0.25% among 86,000;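 active = mean growth activity at or below -80% and every replicate also at or below -80%; inconclusive = mean at or below -80% but some replicate above -80%; inactive = mean growth activity above -80%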;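 also: 0% = DMSO wells and -100% = levofloxacin 16 µg/mL wells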
Pf Dd2 inh: P. falciparum Dd2 growth inhibition; AID 1159554; hit rate 2.3% among 94,000; SYBR Green, 72 h; active compounds read low; activity change, % at 10 µM; in the data active = activity change below about -80%; inconclusive = no clear call, values can overlap the other calls
T cruzi growth-1: inhibitors of T. cruzi proliferation. AID 624255. hit rate 5.9% among 77,000. inhibition, % at 8.34 µM. T. cruzi beta-gal in NIH3T3, GalScreen luminescence, 90 h;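 active = mean inhibition above about 93%, with at least 55% of replicates each passing it, limit read from the data, passing the limit was not always enough; inconclusive = only one of those two conditions holds; inactive = neither condition holds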
T cruzi growth-2: Trypanosoma cruzi proliferation inhibition. hit rate 72% among 5,600. T. cruzi beta-gal in NIH3T3, GalScreen luminescence, 90 h. shares compounds with T cruzi growth-1. inhibition, % at 8.35 µM;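 active = mean replicate inhibition above about 95% and at least 55% of replicates individually reaching it, limit read from the data; inconclusive = only one of the two criteria is met; inactive = neither criterion is met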
T cruzi growth-3: blocks T. cruzi growth in NIH3T3 host cells; hit rate 21% among 5,600; shares compounds with T cruzi growth-1; T. cruzi beta-gal in NIH3T3, GalScreen luminescence, 90 h; inhibition, % at 2.09 µM; AID 651740;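 active = mean inhibition above about 95%, with at least 55% of replicates also reaching it, limit read from the data; inconclusive = meets just one of the two conditions; inactive = meets neither condition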;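 also: plate controls were neutral control median for no effect and positive control median for full effect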
3T3 cytotox: cytotoxicity in mouse NIH/3T3 fibroblasts; shares compounds with T cruzi growth-1; NIH/3T3 viability, CellTiter-Glo ATP luminescence, 90 h; cytotoxicity (signal decrease), % at 8.35 µM; hit rate 14% among 5,600;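 active = mean signal decrease across replicates above about 35% based on untreated-well scatter, with enough replicates individually passing, limit read from the data; inconclusive = no rule stated though some were filed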;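 also: 0% = median of neutral control wells and 100% = median of positive control wells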
3T3 cytotox 2: cytotoxicity in mouse NIH/3T3 fibroblasts | shares compounds with T cruzi growth-1 | NIH/3T3 viability, CellTiter-Glo ATP luminescence, 90 h | inhibition, % at 24.9 µM | hit rate 56% among 5,600;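 active = mean loss of cell viability signal at or above a set limit, and enough replicates individually reaching it; inconclusive = meets only the mean limit or only the replicate share; inactive = meets neither condition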;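 also: 0% = median of neutral control wells and 100% = median of positive control wells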
* hit, by the source's call; u = inconclusive; x = not tested or not shown. An excerpt weighted towards active compounds, which were near 6.8% of everything screened.

SMILES	C diff growth	Pf Dd2 inh	T cruzi growth-1	T cruzi growth-2	T cruzi growth-3	3T3 cytotox	3T3 cytotox 2
C[C@H](CO)N1C[C@H](C)[C@@H](CN(C)S(=O)(=O)c2cn(C)cn2)Oc2ccc(NS(=O)(=O)c3ccc(F)cc3)cc2CC1=O	-4	19	-5	x	x	x	x
C[C@@H]1CN([C@H](C)CO)C(=O)Cc2cc(N(C)C)ccc2O[C@@H]1CN(C)Cc1ccc(Oc2ccccc2)cc1	1	1	40	x	x	x	x
Cc1ccc(S(=O)(=O)Nc2ccc3c(c2)C(=O)N([C@@H](C)CO)C[C@H](C)[C@@H](CN(C)Cc2ccc4c(c2)OCO4)OCCCC[C@H](C)O3)cc1	1	-53	105*	102*	55	25	80*
CC(C)CC#Cc1cnc2c(c1)C(=O)N([C@@H](C)CO)C[C@H](C)[C@@H](CN(C)C(=O)Cc1cccnc1)O2	-1	0	54	x	x	x	x
CC(C)C#Cc1ccc([C@@H]2[C@@H](C#N)N(C(=O)c3ccccn3)[C@H]2CO)cc1	-9	-39	95	x	x	x	x
C[C@H](CO)N1C[C@H](C)[C@H](CN(C)Cc2ccncc2)Oc2ccc(NC(=O)Nc3cccc4ccccc34)cc2C1=O	4	-3	17	x	x	x	x
CN1CCN(C(=O)C[C@H]2CC[C@H](NC(=O)Nc3ccccc3F)[C@@H](CO)O2)CC1	-2	5	-9	x	x	x	x
COc1ccc(NC(=O)Nc2ccc3c(c2)C(=O)N([C@H](C)CO)C[C@@H](C)[C@H](CN(C)Cc2ccc(Cl)c(Cl)c2)OCCCC[C@H](C)O3)cc1	-6	-62	121*	93	107*	9	17
CN(C)CC#Cc1cccc(-c2nc(C(=O)NCc3ccc4c(c3)OCO4)cc3c2[C@@H](CCO)N(S(=O)C(C)(C)C)C3)c1 (some centres undefined)	3	x	112*	110*	108*	6	21
COc1cccc(-c2ccc3c(c2)[C@H]2[C@H](CCN2S(=O)(=O)c2ccc(F)cc2)[C@H](CO)N3C)c1	-6	8	101*	103*	100*	32	6
CC(=O)N1CCCCN2[C@H](CO)[C@H](c3ccc(C#Cc4ccccc4F)cc3)[C@H]2C1	-10	-25	31	x	x	x	x
C[C@@H]1CN([C@H](C)CO)C(=O)c2cc(/C=C/c3ccccc3)cnc2O[C@@H]1CN(C)Cc1ccccc1	16	-19	84	x	x	x	x
N#C[C@@H]1[C@H](c2ccc(C#CC3CCCC3)cc2)[C@@H](CO)N1C(=O)Cc1ccccn1	-3	-76	x	x	x	x	x
C[C@H]1CCCCO[C@H](CN(C)Cc2ccc(C(F)(F)F)cc2)[C@@H](C)CN([C@@H](C)CO)C(=O)c2cc(NS(=O)(=O)c3cccs3)ccc2O1	-3	-22	113*	98*	107*	-14	103*
COc1ccc(C#Cc2ccc([C@H]3[C@@H](CO)N4CCCCN(C(=O)Nc5ccccc5)C[C@@H]34)cc2)cc1	-6	-32	125*	111*	114*	12	30*
O=C(C[C@H]1C=C[C@@H](NC(=O)C2CC2)[C@@H](CO)O1)Nc1nccs1	x	-18	121*	78	11	-15	-1
Cc1ccc(S(=O)(=O)Nc2cccc3c2O[C@@H](CN(C)C(=O)Nc2ccccc2)[C@H](C)CN([C@H](C)CO)C3=O)cc1	2	-8	3	x	x	x	x
CS(=O)(=O)N1[C@H](C#N)[C@@H](c2ccc(C#CC3CCCC3)cc2)[C@@H]1CO	1	-5	92	x	x	x	x
O=C(C1CCCCC1)N1CC2(C1)[C@H](c1ccccc1)[C@H](CO)N2Cc1ccc(Cl)cc1	51	-10	x	x	x	x	x
COc1ccc(-c2ccc([C@H]3[C@@H](CO)N(C(=O)CN(C)C)[C@H]3C#N)cc2)cc1	1	0	105*	109*	22	20	u
C/C=C/c1cccc(-c2nc(C(=O)NCc3ccccc3)cc3c2[C@@H](CCO)N([S@](=O)C(C)(C)C)C3)c1	x	-48	14	x	x	x	x
C[C@H](CO)N1C[C@H](C)[C@H](CN(C)S(=O)(=O)c2cn(C)cn2)OCCCC[C@H](C)Oc2ccc(NS(=O)(=O)c3ccc(Cl)cc3)cc2C1=O	7	-33	-44	x	x	x	x
COc1ccc(NC(=O)Nc2cccc3c2O[C@@H](CN(C)S(=O)(=O)c2ccc(OC)cc2)[C@H](C)CN([C@@H](C)CO)C3=O)cc1	-5	-20	98	x	x	x	x
O=C(Nc1cccc(F)c1)N1CCCCN2[C@H](C1)[C@@H](c1ccc(-c3ccccc3F)cc1)[C@@H]2CO	65	-9	101*	u	u	96*	102*
C[C@@H]1CN([C@H](C)CO)C(=O)c2cc(NC(=O)Cc3ccccc3)ccc2O[C@H]1CN(C)Cc1ccc(Oc2ccccc2)cc1	x	64	15	x	x	x	x
SMILES	C diff growth	Pf Dd2 inh	T cruzi growth-1	T cruzi growth-2	T cruzi growth-3	3T3 cytotox	3T3 cytotox 2
CO[C@H]1CN(C)C(=O)c2cc(NC(=O)Nc3ccc(Cl)cc3)ccc2OC[C@H](C)NC[C@H]1C	-1	-9	-28	x	x	x	x
COc1ccc(CN(C)C[C@H]2OCCCC[C@H](C)Oc3ccc(NC(=O)Nc4ccc5c(c4)OCO5)cc3C(=O)N([C@@H](C)CO)C[C@H]2C)cc1	x	u	58	x	x	x	x
C[C@H]1CN([C@@H](C)CO)C(=O)c2cc(NC(=O)Nc3ccccc3)ccc2O[C@H]1CN(C)Cc1ccc(-c2ccccc2)cc1	2	11	77	x	x	x	x
CCCNC(=O)N(C)C[C@@H]1Oc2cc(-c3ccncc3)ccc2S(=O)(=O)N([C@H](C)CO)C[C@H]1C	-2	-1	107*	87	76	1	13
C[C@H](CO)N1C[C@H](C)[C@@H](CN(C)S(=O)(=O)c2ccc(F)cc2)Oc2ccc(NS(C)(=O)=O)cc2C1=O	-6	-21	64	x	x	x	x
C[C@@H]1CCCCO[C@H](CN(C)C)[C@@H](C)CN([C@H](C)CO)C(=O)c2cc(NC(=O)CCC(F)(F)F)ccc2O1	-2	18	-5	x	x	x	x
CCN(C[C@H]1N[C@@H](CO)[C@@H]1c1ccc(-c2cccc(F)c2)cc1)C(=O)COC	4	-1	18	x	x	x	x
CC(C)C#Cc1ccc2c(c1)O[C@@H](CN(C)C(=O)c1cccc(F)c1)[C@H](C)CN([C@H](C)CO)S2(=O)=O	22	-70	103*	103*	38	56*	63*
O=S(=O)(c1ccccc1)N1CCCCN2[C@H](CO)[C@@H](c3ccc(-c4ccccc4)cc3)[C@@H]2C1	-8	5	49	x	x	x	x
Cc1cccc(S(=O)(=O)N2CC[C@@H]3[C@H](CO)N(C)c4ccc(-c5cccc(C#N)c5)cc4[C@@H]32)c1	8	3	77	x	x	x	x
C[C@H]1CN([C@@H](C)CO)C(=O)Cc2cc(NC(=O)C3CC3)ccc2O[C@@H]1CN(C)Cc1ccncc1	0	19	-35	x	x	x	x
COc1cccc(C(=O)Nc2ccc3c(c2)C(=O)N(C)[C@H]2CC[C@@H](CC(=O)NCC4CC4)O[C@H]2CO3)c1	-6	-3	-33	x	x	x	x
C[C@H](CO)N1C[C@H](C)[C@@H](CN(C)Cc2cccc(F)c2)Oc2cc(C#Cc3ccccn3)ccc2S1(=O)=O	-3	-38	117*	94	112*	-35	8
